PubChem BioAssay (NCATS)
Inconclusive results are not listed. Unmarked numbers belong to inactive results. Activity calls are given as the source filed them. Calls follow the shape of the dose curve; as a rule, active = well fitted inhibition curve with a large enough effect; inconclusive = small, poorly fitted or top-dose-only effect; inactive = flat fitted curve, though single readings scatter.

Test: P-glycoprotein substrates identified in KB-8-5-11 adenocarcinoma cell line, qHTS therapeutic library screen (AID 1346987); also: nearly all actives have a fitted effect of over 65% in size
Settings: KB-8-5-11 (P-gp overexpressing) viability, CellTiter-Glo, 72 h; series mostly up to 44.5 µM; activity change, negative = cytotoxicity: at the top concentration
Method in brief: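 KB-8-5-11: colchicine-selected sub-line of KB-3-1 over-expressing P-gp; assay medium lacked colchicine. 72 h drug exposure at 37 degree C, CellTiter-Glo.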
% is scaled to controls: 0 for no effect and ±100 for the full control effect.

Compound	activity change, negative = cytotoxicity	outcome
Cc1ccccc1CN1CCn2c1nc1c(c2=O)CN(Cc2ccccc2)CC1	-16.3%	–
CC(C)=CCC/C(C)=C/COCC1OC(n2ccc(=O)[nH]c2=O)C(O)C1O (stereo unspecified)	–	inactive
CCCn1cc2c(nc(NC(=O)Nc3ccc(OC)cc3)n3nc(-c4ccco4)nc23)n1	3.1%	–
OC(CN1CCCCC1)c1cc(-c2ccccc2)on1 (stereo unspecified)	-8.56%	–
C=CC(C)(O)CC/C=C(\C)C(=O)OC1C(O)C(CO)OC(OC(=O)C23CCC(C)(C)CC2C2=CCC4C5(C)CCC(OC6OC(COC7OCC(OC(C)=O)C(O)C7OC7OC(COC(C)=O)C(O)C(O)C7OC(C)=O)C(O)C(O)C6OC6OCC(O)C(O)C6O)C(C)(C)C5CCC4(C)C2(C)C(O)C3O)C1OC1OCC(OC2OCC(O)C(OC3OCC(O)C(O)C3O)C2O)C(O)C1O (stereo unspecified)	-2.64% [at 5.11 µM]	–
O=C(Nc1ccc(N(Cc2ccsc2)C(=O)Cn2nnc3ccccc32)cc1)C1CC1	-25.3%	–
